For 35 targets, log2 fold change results are on record in the supplement of paper PMC10849652.

The full data set covers some 7,900 targets. This sample favours those with a hit. About 0.6% of all pairs of compound and target were hits. Unmarked numbers belong to inactive results.

UniProt P42575, sequence (P42575 whole entry, looked up): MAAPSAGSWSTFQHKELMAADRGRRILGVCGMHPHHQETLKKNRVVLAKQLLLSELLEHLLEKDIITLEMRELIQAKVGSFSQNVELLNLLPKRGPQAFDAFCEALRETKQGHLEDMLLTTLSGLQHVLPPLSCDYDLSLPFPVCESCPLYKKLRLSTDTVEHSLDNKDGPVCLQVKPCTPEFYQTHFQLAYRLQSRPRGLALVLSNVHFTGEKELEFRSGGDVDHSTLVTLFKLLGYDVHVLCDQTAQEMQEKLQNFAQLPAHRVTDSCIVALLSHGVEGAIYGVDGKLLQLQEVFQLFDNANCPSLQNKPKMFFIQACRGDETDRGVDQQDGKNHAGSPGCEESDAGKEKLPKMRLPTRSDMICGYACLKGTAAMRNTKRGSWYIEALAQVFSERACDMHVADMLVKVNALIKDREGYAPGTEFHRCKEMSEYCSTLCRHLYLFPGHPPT
UniProt Q6P5X5, sequence (Q6P5X5 whole entry, looked up): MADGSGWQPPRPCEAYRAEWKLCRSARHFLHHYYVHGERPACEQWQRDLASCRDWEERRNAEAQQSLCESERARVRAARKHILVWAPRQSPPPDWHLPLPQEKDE
UniProt Q14677, sequence (Q14677 whole entry, looked up): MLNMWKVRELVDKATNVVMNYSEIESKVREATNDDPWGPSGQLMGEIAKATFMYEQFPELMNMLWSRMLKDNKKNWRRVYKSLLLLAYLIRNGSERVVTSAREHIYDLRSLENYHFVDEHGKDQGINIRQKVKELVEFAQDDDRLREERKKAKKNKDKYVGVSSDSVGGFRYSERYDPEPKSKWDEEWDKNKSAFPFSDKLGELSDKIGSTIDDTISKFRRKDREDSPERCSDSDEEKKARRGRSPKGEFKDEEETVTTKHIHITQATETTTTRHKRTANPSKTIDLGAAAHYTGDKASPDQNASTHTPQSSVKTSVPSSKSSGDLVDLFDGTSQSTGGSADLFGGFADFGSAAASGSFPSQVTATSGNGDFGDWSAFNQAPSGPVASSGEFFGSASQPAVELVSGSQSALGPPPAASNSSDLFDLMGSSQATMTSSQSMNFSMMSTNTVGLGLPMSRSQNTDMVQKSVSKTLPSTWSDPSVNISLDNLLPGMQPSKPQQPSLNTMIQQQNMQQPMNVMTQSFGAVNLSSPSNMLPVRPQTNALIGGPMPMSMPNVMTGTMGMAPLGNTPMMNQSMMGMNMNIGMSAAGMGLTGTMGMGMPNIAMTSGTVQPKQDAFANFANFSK
UniProt Q96KP4, sequence (Q96KP4 whole entry, looked up): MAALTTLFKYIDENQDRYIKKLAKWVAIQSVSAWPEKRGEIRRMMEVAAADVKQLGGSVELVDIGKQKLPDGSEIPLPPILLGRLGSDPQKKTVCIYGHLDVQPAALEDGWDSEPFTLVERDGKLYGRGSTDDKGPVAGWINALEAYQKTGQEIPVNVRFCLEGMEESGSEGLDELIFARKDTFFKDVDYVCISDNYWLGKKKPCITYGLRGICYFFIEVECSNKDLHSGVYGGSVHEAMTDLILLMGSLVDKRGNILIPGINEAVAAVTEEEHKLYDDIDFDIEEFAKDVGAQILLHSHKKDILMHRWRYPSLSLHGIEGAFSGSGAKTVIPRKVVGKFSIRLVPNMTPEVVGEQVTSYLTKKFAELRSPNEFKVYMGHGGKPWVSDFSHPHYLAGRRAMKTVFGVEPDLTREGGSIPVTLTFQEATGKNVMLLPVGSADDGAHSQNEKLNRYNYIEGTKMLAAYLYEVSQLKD
UniProt Q8IWV2, sequence (Q8IWV2 whole entry, looked up): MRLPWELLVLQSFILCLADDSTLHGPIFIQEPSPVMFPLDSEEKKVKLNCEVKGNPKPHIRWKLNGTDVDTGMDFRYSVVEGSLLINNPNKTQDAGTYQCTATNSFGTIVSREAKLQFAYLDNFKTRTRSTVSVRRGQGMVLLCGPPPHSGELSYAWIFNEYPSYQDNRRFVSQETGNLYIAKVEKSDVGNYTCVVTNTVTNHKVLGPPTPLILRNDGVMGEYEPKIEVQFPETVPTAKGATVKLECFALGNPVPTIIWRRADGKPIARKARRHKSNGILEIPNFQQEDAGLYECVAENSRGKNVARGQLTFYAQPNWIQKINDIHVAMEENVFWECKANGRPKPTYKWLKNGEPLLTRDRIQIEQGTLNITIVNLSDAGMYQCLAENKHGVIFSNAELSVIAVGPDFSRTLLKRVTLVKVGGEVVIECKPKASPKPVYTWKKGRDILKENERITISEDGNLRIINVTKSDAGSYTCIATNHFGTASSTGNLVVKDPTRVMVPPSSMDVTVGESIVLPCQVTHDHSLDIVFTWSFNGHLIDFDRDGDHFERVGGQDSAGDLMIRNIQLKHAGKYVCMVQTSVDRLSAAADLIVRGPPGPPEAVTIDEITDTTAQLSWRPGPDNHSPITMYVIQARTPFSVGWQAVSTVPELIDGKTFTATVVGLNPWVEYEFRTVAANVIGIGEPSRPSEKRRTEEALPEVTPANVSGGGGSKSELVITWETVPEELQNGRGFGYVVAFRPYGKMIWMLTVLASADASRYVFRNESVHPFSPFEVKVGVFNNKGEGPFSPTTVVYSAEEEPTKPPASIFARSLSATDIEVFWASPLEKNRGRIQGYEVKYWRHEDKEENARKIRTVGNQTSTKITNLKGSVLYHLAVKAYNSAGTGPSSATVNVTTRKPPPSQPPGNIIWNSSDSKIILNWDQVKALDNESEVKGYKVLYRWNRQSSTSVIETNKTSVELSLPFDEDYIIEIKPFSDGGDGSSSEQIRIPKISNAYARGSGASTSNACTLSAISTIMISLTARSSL
UniProt O95319, sequence (O95319 whole entry, looked up): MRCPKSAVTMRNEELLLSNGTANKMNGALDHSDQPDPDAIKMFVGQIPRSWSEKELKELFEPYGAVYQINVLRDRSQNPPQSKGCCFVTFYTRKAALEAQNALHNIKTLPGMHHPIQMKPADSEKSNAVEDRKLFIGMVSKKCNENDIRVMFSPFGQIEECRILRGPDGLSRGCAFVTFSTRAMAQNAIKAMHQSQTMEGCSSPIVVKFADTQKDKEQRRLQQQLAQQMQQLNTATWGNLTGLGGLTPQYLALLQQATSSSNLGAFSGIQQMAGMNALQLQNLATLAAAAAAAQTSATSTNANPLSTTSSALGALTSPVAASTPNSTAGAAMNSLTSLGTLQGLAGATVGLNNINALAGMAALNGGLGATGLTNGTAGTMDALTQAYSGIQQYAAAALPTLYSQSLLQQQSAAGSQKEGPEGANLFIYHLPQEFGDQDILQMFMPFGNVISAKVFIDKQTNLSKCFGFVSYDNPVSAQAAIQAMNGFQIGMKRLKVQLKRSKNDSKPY
UniProt Q9NPF2, sequence (Q9NPF2 whole entry, looked up): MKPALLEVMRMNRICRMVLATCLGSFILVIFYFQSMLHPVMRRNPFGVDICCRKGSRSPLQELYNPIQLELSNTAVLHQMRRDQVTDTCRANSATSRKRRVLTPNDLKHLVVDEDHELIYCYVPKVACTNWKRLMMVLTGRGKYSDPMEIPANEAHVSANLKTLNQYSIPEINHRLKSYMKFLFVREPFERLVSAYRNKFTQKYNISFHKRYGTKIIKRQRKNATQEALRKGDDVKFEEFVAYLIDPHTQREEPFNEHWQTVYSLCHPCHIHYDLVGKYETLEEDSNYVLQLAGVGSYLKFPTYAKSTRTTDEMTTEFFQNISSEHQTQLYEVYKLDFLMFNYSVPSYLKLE
UniProt O75122, sequence (O75122 whole entry, looked up): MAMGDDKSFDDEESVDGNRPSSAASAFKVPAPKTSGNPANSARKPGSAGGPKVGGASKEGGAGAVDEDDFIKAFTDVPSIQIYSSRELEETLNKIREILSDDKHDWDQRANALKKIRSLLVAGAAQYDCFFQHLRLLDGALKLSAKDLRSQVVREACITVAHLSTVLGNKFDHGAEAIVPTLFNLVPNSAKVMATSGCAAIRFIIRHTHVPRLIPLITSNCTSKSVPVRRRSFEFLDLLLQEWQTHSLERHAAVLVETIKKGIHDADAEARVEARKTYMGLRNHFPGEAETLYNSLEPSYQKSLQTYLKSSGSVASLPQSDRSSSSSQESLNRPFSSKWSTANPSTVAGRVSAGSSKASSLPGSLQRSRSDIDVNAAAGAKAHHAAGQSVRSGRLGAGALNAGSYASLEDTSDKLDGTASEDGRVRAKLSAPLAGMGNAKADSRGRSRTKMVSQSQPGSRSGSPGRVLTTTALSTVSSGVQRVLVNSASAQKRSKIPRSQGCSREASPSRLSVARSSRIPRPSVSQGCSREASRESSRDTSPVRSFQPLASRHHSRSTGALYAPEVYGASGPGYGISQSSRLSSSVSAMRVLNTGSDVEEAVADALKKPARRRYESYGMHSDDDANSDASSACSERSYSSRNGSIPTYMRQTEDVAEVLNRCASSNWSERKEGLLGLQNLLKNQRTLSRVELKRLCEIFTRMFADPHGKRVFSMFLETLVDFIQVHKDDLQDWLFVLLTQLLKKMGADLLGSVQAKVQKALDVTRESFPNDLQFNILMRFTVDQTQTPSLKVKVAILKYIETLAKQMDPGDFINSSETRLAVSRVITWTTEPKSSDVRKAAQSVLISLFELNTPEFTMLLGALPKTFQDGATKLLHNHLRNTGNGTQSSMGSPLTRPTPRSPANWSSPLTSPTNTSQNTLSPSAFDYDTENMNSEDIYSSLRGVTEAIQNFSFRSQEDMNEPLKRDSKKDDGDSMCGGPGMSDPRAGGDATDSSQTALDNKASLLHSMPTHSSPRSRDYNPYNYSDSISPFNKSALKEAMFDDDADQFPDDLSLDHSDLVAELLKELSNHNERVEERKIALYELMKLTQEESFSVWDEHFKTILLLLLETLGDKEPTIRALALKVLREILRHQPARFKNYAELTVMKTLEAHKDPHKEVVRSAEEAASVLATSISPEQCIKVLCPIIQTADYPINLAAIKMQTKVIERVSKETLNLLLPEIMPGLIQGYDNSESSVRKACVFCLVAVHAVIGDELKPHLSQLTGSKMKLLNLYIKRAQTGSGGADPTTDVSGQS
UniProt Q8NHZ8, sequence (Q8NHZ8 whole entry, looked up): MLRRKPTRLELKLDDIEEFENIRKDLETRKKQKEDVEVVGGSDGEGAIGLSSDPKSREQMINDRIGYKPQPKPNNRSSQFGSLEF

Compound in the first test: Cc1sc2c(c1C)C(c1ccc(Cl)cc1)=N[C@@H](CC(=O)OC(C)(C)C)c1nnc(C)n1-2
Briefly: log2 fold change, soluble protein after heating vs DMSO (PISA); higher = thermal stabilisation; K562 cells, 10 uM, 30 min; active = over 0.2 and 3.5 SD of the protein, either way, in both replicates (recomputed). The procedure, abridged: (§1)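 K562 cells at 2×10^6 cells/mL were treated with 10 μM compound for 30 min. Aliquots were heated for 3 min across 48°C-58°C, pooled, and extracted in PBS with 0.5% NP-40 at 4°C; soluble protein was the supernatant after 21,000xg for 90 min. Soluble protein was quantified by TMTpro 16plex LC-MS/MS with channel sums equalised, and reported as log2 fold change in thermal stability against DMSO controls, with values from duplicates.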
As to CLCN3 isoform 2 (UniProt P51790), the log2 fold change is -0.021.
CSTF3 (UniProt Q12996): the log2 fold change was 0.03.
For the target CAMK2G isoform 6 (UniProt Q13555), the log2 fold change is 0.096.
Turning to C19orf53 (UniProt Q9UNZ5), the log2 fold change was 0.203.
Consider C22orf39 (UniProt Q6P5X5), for which the log2 fold change was -0.06.
Consider CLASP2 isoform 3 (UniProt O75122), for which the log2 fold change was -0.024.
CELF2 isoform 3 (UniProt O95319): the log2 fold change was 0.071.
Take CDK8 (UniProt P49336): the log2 fold change is 0.035.
Turning to CAVIN1 (UniProt Q6NZI2), the log2 fold change is 0.101.
Regarding CCDC57 (UniProt Q2TAC2), the log2 fold change was -0.161.
Still for that read-out and setting: the result for CDC37L1 (UniProt Q7L3B6) reads 0.337; that for CHST11 (UniProt Q9NPF2), 0.007; that for CLTB (UniProt P09497), -0.01.
In the case of CNDP2 (UniProt Q96KP4), the log2 fold change is 0.009.
Still for that read-out and setting: the value for CDC26 (UniProt Q8NHZ8) was -0.038; that for CCDC9 (UniProt Q9Y3X0) was 0.091.
In the case of CNN2 (UniProt Q99439), the log2 fold change was 0.007.
In the case of CHST10 (UniProt O43529), the log2 fold change was -0.052.
On the same count and under the same terms, the result for CASP2 (UniProt P42575) reads -0.01; that for CLPTM1L (UniProt Q96KA5), -0.145.
Take CNTN4 (UniProt Q8IWV2): the log2 fold change is -0.075.
Still for that read-out and setting: the result for CIT isoform 4 (UniProt O14578) reads -0.011; that for CIR1 (UniProt Q86X95), 0.198; that for COX6B1 (UniProt P14854), -0.153.
Turning to COQ9 (UniProt O75208), the log2 fold change was -0.081.
The same measure, in the same setting: the value for CLINT1 (UniProt Q14677) was -0.009.
For CASP3 (UniProt P42574), the log2 fold change was -0.055.
With CHCHD4 isoform 2 (UniProt Q8N4Q1), the log2 fold change is -0.489 (active).
Consider CHD3 isoform 3 (UniProt Q12873), for which the log2 fold change is -0.038.
As to CHMP4C (UniProt Q96CF2), the log2 fold change is 0.051.

Compound in another test: c1ccc([C@@H]2C[C@H]2NC2CCNCC2)cc1
The description is as above. The procedure, abridged: as §1
Turning to CLCN3 isoform 2 (UniProt P51790), the log2 fold change is 0.013.
In the case of CSTF3 (UniProt Q12996), the log2 fold change is -0.016.
Take CAMK2G isoform 6 (UniProt Q13555): the log2 fold change is -0.021.
As to C19orf53 (UniProt Q9UNZ5), the log2 fold change is -0.01.
Consider C22orf39 (UniProt Q6P5X5), for which the log2 fold change was -0.037.
With CLASP2 isoform 3 (UniProt O75122), the log2 fold change is -0.014.
Still for that read-out and setting: the result for CCNC (UniProt P24863) reads -0.037; that for CELF2 isoform 3 (UniProt O95319), -0.014; that for CDK8 (UniProt P49336), -0.129.
Take CDK17 isoform 2 (UniProt Q00537): the log2 fold change is -0.083.
On the same count and under the same terms, the result for CAVIN1 (UniProt Q6NZI2) reads 0; that for CCDC57 (UniProt Q2TAC2), -0.139; that for CDC25B isoform 4 (UniProt P30305), -0.024.
As for CDC37L1 (UniProt Q7L3B6), the log2 fold change is 0.02.
Consider CDK4 (UniProt P11802), for which the log2 fold change is -0.165.
In the case of CHST11 (UniProt Q9NPF2), the log2 fold change is -0.139.
Take CLTB (UniProt P09497): the log2 fold change was -0.02.
Take CNDP2 (UniProt Q96KP4): the log2 fold change is -0.041.
In the case of CDC26 (UniProt Q8NHZ8), the log2 fold change was 0.022.
Consider CCDC9 (UniProt Q9Y3X0), for which the log2 fold change was 0.041.
With CDKN1B (UniProt P46527), the log2 fold change is -0.004.
On the same count and under the same terms, the value for CNN2 (UniProt Q99439) was 0.01; that for CHST10 (UniProt O43529) was 0.044; that for CASP2 (UniProt P42575) was -0.039.
For the target CLPTM1L (UniProt Q96KA5), the log2 fold change is 0.01.
CNTN4 (UniProt Q8IWV2): the log2 fold change was -0.106.
As for CIT isoform 4 (UniProt O14578), the log2 fold change is 0.009.
For the target CIR1 (UniProt Q86X95), the log2 fold change was 0.217.
For the target COX6B1 (UniProt P14854), the log2 fold change was -0.054.
With COQ9 (UniProt O75208), the log2 fold change is 0.036.
As to CLINT1 (UniProt Q14677), the log2 fold change was 0.157.
With CASP3 (UniProt P42574), the log2 fold change is 0.003.
Consider CHCHD4 isoform 2 (UniProt Q8N4Q1), for which the log2 fold change is -0.113.
The same measure, in the same setting: the result for CHD3 isoform 3 (UniProt Q12873) reads 0.087.
Take CHMP4C (UniProt Q96CF2): the log2 fold change was 0.03.
